Results published in PubChem BioAssay (NCI).
About 83,000 compounds went through this panel and 20% of them were active in at least one assay; those are over-represented in the sample as a whole.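 Testing used 96-well plates and a 48-hour single-concentration exposure. Example: -40 means 40% of the starting cells died.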 Values without a mark were called inactive. Calls of active or inactive are those of the source. How the source made its calls: active means growth percent below 10; inactive means the rest.

Test system: HL-60(TB) leukemia
Experiment: NCI-60 one-dose screen, 48 h (100 = growth as untreated, 0 = no growth, -100 = all killed)
Conditions: 10 µM unless noted

SMILES	growth
COc1ccc(OCC(O)CN2CCN(c3ccc(Cl)cc3)CC2)cc1 (centres undefined)	105%
CCCCc1n(Cc2ccc3ccccc3n2)cc[n+]1Cc1ccc2ccccc2n1	-44.7% (active)
CN1C[C@@H](c2ccc(Cl)cc2)[C@]2(NC(=S)N(c3ccc(F)c(Cl)c3)C2=O)[C@@]12C(=O)NC1C=CC(Cl)=C[C@H]12 (some centres undefined)	-17.9% (active)
CC1=CC2OC34COC3CC(OC(=O)C(F)(F)F)C4(C)C2(C)CC1 (centres undefined)	114%
Clc1ccccc1[C@@H]1C[C@@H]2Cc3cc(Br)c4ccccc4c3N1O2	7.98% (active)
CNc1ncc2cc(-c3cc(NC(=O)NCCC(C)(C)C)c(F)cc3C)c(C)nc2n1	6.32% (active)
O=C(/C=C/c1cc2ccccc2[nH]c1=O)c1ccc(Cl)cc1	11.6%
COc1cc2c(cc1O)CC[C@@H]1[C@@H]2CC[C@]2(C)[C@@H](NCCN(C)C)CC[C@@H]12	-67.7% (active)
O=S(=O)(NCCCNc1cc(-c2c(-c3cccc(O)c3)nc3sccn23)ccn1)c1cccc2ccccc12	41.3%
CCCCCCCCC(C)C(=O)N1CCCC1C(=O)N1C(CC(=O)CC)CC(C)CC1C(=O)NC(C)C(=O)NC(C)(C)C(=O)NC(C)(C)C(=O)NC(C(=O)NC(C)C(=O)NC(C)(C)C(=O)NC(C)(C)C(=O)NC(C)CN(C)CCO)C(C)CC (centres undefined)	-51.8% (active)
c1ccc(-c2nnc(Nc3nnc(-c4ccccc4)s3)s2)cc1	103%
CCCCSCC(=O)c1ccccc1	63.4%
C=C1CCC2C3(C)COC(c4ccccc4Br)OC3CCC2(C)C1C/C=C1/C(=O)OCC1OC(C)=O (centres undefined)	-48.7% (active)
Clc1ccc(SSc2ccc(Cl)cc2)cc1	102%
CCOC(=O)c1ccc(NC(=O)CCCN(CC)CC)cc1	100%
Cn1c(=O)[nH]c2ccccc2c1=O	111%
Cc1cccc(C)c1-c1cc(Cc2ccc(Cl)cc2)c(=O)[nH]n1	90.8%
CN(C)CCN1C(=O)c2cccc3cc(N)cc(c23)C1=O	1.68% (active)
N#CCCN1C/C(=C/c2ccc(Br)cc2)C(=O)/C(=C/c2ccc(Br)cc2)C1	1.68% (active)
CCOC(=O)CNS(=O)(=O)CC(=O)c1ccccc1	102%

SMILES	growth
Cc1cc2nc3c4ccccc4n(CCN(C)C)c3nc2cc1C	8.35% (active)
COc1ccc2nc3cc(Cl)ccc3c(Nc3cc(C(C)C)c(O)cc3C)c2c1	7.64% (active)
CCCCCCCCCCCCCCCCCC1OCC(COC(=O)O[C@]2(CC)C(=O)OCc3c2cc2n(c3=O)Cc3cc4ccccc4nc3-2)O1 (some centres undefined)	102%
COc1cc2c(c(OC)c1OC)-c1ccc(N)c(=O)cc1[C@@H](NC(C)=O)CC2	3.69% (active)
CCN(CC)CCC(C(=O)O)(c1ccccc1)c1ccccc1	93.5%
O=c1c(O)cccn1CCCNCCCN(CCCn1cccc(O)c1=O)CCCn1cccc(O)c1=O	120%
COc1ccc(/C=C/C(=O)c2ccc(NC(=O)c3cc4cc5ccccc5nc4s3)cc2)cc1OC	92.5%
CN1C(=O)N(C)C2C1NN=c1s/c(=C\c3ccsc3)c(=O)n12 (centres undefined)	5.85% (active)
O=C(/C=C/C12c3ccccc3C(c3ccccc31)C1C(=O)NC(=O)C12)c1ccco1 (centres undefined)	8.34% (active)
CCCCCCCCCCCCCCCCCCOc1ccc(CC(=O)OCC[N+]2(C)CCCCC2)cc1	83.4%
CCOc1ccc(C(=O)O)cc1	103%
CC(C)C[C@H](C(=O)N[C@@H](C)C(N)=O)N1CC=CCN(O)S1(=O)=O	110% [5 µM]
Cc1c(O)cc(-c2cnc(Nc3ccccc3)s2)c(O)c1C	101%
COc1cc(-c2nn(-c3ccc(NC(=O)NCCNS(=O)(=O)c4ccc(F)cc4)cc3)cc2-c2ccncc2)ccc1Cl	-9.47% (active)
CN1CCN(c2ccc(Nc3c4ccccc4nc4ccccc34)cc2)CC1	119%
Cc1cccc(N2CCN(C(=S)c3ccc4c(c3)OCO4)CC2)c1	-20% (active)
O=S(Nc1ccccc1)c1ccc(Cl)cc1 (centres undefined)	90.8%
COc1ccc(C2CC(c3cnccn3)=NN2)cc1OC (centres undefined)	46.5%
Cc1cn(C2CCCCO2)c(=O)nc1NO (centres undefined)	102%
